The target in the first experiment is C1orf115. Description: pooled miR-30 sensor sort-seq; sequence = guide strand. The settings on record: shRNA.
Take TTGCAGGCCGATGACCACGTAG: the sensor-assay potency score (higher = more potent) is -1.3.
In the case of TCTAGTAACATCCTCTTCCTCC, the sensor-assay potency score (higher = more potent) came to 0.254.
In the case of TCGTCCGCCGCGCTCGTCCCGC, the sensor-assay potency score (higher = more potent) was -1.58.
Sequence TTCAAGTCTGAGATGCTCCAGG registered a sensor-assay potency score (higher = more potent) of 0.617.
Same read-out and setting: the same measure for TGACTCTAGTAACATCCTCTTC: -1.03.

The next experiment has as its target C1orf131. Described as above. The settings on record: shRNA.
With TAAATTACTAGATTCTTGGTTC, the sensor-assay potency score (higher = more potent) is 0.886.
The same measure, in the same setting: the same measure for TAACCCGTGATACCAAACCGGT: -1.37.
In turn, TTTTTCTTGAAAATATCTGTTT came in with a sensor-assay potency score (higher = more potent) of -0.422.
TTTAATGTAAACTACTAGCATT registered a sensor-assay potency score (higher = more potent) of -0.73.
Take TTTGGATTTCCTGTCCTCCTGT: the sensor-assay potency score (higher = more potent) was determined as 0.0328.
Regarding TTGTAATTCACATAACTCTTTT, the sensor-assay potency score (higher = more potent) is -0.919.
Same read-out and setting: the same measure for TTCTGTACCTCCAAAGTCGTAA: -0.764; for TTTCTTGATATCAACTGGGCTC: -0.367; for TATTTTCTTGATATCAACTGGG: 0.559.
Sequence TTATGATCTTCTTCTGTTCTGT came in with a sensor-assay potency score (higher = more potent) of -0.0808.
On the same count and under the same terms, the same measure for TTGAATTTTCCAACCTGTCCAA: 0.318; for TTCTTTATGATCTTCTTCTGTT: -0.273.

The values above are taken from the OligoGym collection.
Also: reference of the scale not given here.
